In ChEMBL document CHEMBL1157539, “Thousands of chemical starting points for antimalarial lead identification” (Nature, 2010) one finds Inhibition data, which are given here for 29 compounds.

Structures are written as SMILES.

Common to all, as to type: functional
Assay [1] deals with Plasmodium falciparum. As to the kind of experiment: GSK_TCMDC: Inhibition of Plasmodium falciparum 3D7 in whole red blood cells, using parasite LDH activity as an index of growth. Test compounds present at 2uM.
Assay [2] concerns Plasmodium falciparum. As to the kind of experiment: GSK_TCMDC: Inhibition of Plasmodium falciparum Dd2 in whole red blood cells, using parasite LDH activity as an index of growth. Test compounds present at 2uM.
In the next assay the test system is HepG2. As to the kind of experiment: GSK_TCMDC: Percent inhibition of human HepG2 cell line. Test compounds present at 10uM.

With `Cc1cccc2nc(-c3cccc(-c4ccc(NC(=O)Nc5ccc(Cl)cc5)cc4)c3)[nH]c12`, the Inhibition – broadly, the drop in the measured response relative to a control, in per cent – with Plasmodium falciparum [1] was determined as 100%; in the assay with Plasmodium falciparum [2], 96%; in the assay on HepG2, 63%.

For `Cc1cc(N2CCCC2)nc(Nc2ccc(NC(=O)c3ccco3)cc2)n1`, the Inhibition is 100% with Plasmodium falciparum [1], 43% in the assay on Plasmodium falciparum [2] and 23% with HepG2.

As to `CN(C)CCOc1cc(NC(=O)Nc2ccc(-c3ccncc3)c3ccccc23)ccc1I`, the values for the Inhibition in the assay on Plasmodium falciparum [1], in the assay with Plasmodium falciparum [2] and with HepG2 were 97%, 46% and 35%, respectively.

Turning to `CN(C)CCC1CCN(CCS(=O)(=O)c2cccc(Nc3ccc(-c4ccsc4)cn3)c2)CC1`, the results for the Inhibition with Plasmodium falciparum [1], in the assay with Plasmodium falciparum [2] and with HepG2 were 97%, 6% and 49%, respectively.

For the compound `Cc1ccc(Oc2ncccc2C(=O)Nc2cccc3cccnc23)c(C)c1`, the Inhibition with Plasmodium falciparum [1] came to 99%; in the assay with Plasmodium falciparum [2], 76%; in the assay with HepG2, 0%.

`CCOc1ccc2c(=NN=Cc3cc(OC)c(OC)cc3OC)cc(C)[nH]c2c1`: the Inhibition in the assay on Plasmodium falciparum [1] turned out to be 100%; with Plasmodium falciparum [2], 97%; in the assay with HepG2 it was 24%.

For `N#Cc1ccc(N/C(=N\c2ccccc2Cl)NC2CCN(Cc3ccccc3)CC2)c(O)c1`, the Inhibition was determined as 100% in the assay with Plasmodium falciparum [1], 97% in the assay with Plasmodium falciparum [2] and 31% in the assay with HepG2.

For `COc1ccc2ccc(F)c(CC(=O)N3CCOC(CNCc4cccc(-c5ccc(F)cc5)n4)C3)c2n1` (configuration not stated), the Inhibition stood at 92% with Plasmodium falciparum [1], 1% in the assay on Plasmodium falciparum [2] and 5% with HepG2.

Take `O=C(Nc1ccc(CCNCCCc2ccccc2)cc1)Nc1ccc(Cl)c(Cl)c1`: the Inhibition in the assay on Plasmodium falciparum [1] is 100%; with Plasmodium falciparum [2] it was 99%; in the assay on HepG2, 33%.

Regarding `C[C@H](Nc1c(Nc2ccc3[nH]ccc3c2)c(=O)c1=O)C1CCCCC1`, the results for the Inhibition in the assay with Plasmodium falciparum [1], in the assay on Plasmodium falciparum [2] and in the assay on HepG2 were 96%, 11% and 7%, respectively.

`CN(C)CCN1CCN(Cc2cccc(-c3csc(-c4nc5ccccc5[nH]4)c3)c2)CC1.O=C(O)C(F)(F)F`: the Inhibition is reported as 100% in the assay with Plasmodium falciparum [1], 97% with Plasmodium falciparum [2] and 28% in the assay on HepG2.

`O=C(/C=C/c1ccc(C(F)(F)F)cc1)N1CCc2cc3nccc(N4CCN5CCC[C@H]5C4)c3cc21`: the Inhibition is given as 86% with Plasmodium falciparum [1], 21% in the assay with Plasmodium falciparum [2] and 0% in the assay on HepG2.

As to `O=C(Nc1ccc2c(c1)CCN2C1CCN(Cc2csc3ccccc23)C1)c1ccco1` (configuration not stated), the Inhibition turned out to be 95% with Plasmodium falciparum [1], 95% in the assay with Plasmodium falciparum [2] and 0% in the assay with HepG2.

Consider `CCCCCOc1ccc(C=NNc2nc(O)cc(-c3ccccc3)n2)cc1`, for which the figures for the Inhibition in the assay with Plasmodium falciparum [1], in the assay on Plasmodium falciparum [2] and in the assay with HepG2 were 88%, 86% and 0%, respectively.

`CC1(C)CCCC(=Cc2ccc(Br)cc2)C1(O)Cn1ccnc1` (configuration not stated): the Inhibition with Plasmodium falciparum [1] came to 99%; in the assay with Plasmodium falciparum [2] it was 69%; in the assay with HepG2, 7%.

`O=C(Nc1ccc(Cn2ncc(N3CCCNCC3)c(Cl)c2=O)cc1)Nc1cc(F)cc(C(F)(F)F)c1.O=C(O)C(F)(F)F`: the Inhibition in the assay with Plasmodium falciparum [1] is given as 100%; in the assay on Plasmodium falciparum [2], 44%; in the assay with HepG2, 35%.

As for `O=C(NCCN1CCOCC1)c1ccc(-c2ccc(CNCCCc3ccccc3)cc2)nc1.O=C(O)C(F)(F)F`, the Inhibition is recorded as 97% in the assay on Plasmodium falciparum [1], 10% with Plasmodium falciparum [2] and 0% in the assay on HepG2.

Regarding `COc1ccc(-n2ccnc2SCC(=O)Nc2cccc(C(F)(F)F)c2)c(OC)c1`, the Inhibition stood at 98% in the assay with Plasmodium falciparum [1], 88% with Plasmodium falciparum [2] and 0% in the assay with HepG2.

With `O=C(/C=C/c1ccc([N+](=O)[O-])cc1)N1CCC(CCN2CCC(c3c[nH]c4ccccc34)CC2)CC1`, the Inhibition was found to be 100% in the assay with Plasmodium falciparum [1], 48% with Plasmodium falciparum [2] and 60% with HepG2.

`c1cc2[nH]c(CCc3nc4cc(C5=NC6CCCCC6N5)ccc4[nH]3)nc2cc1C1=NC2CCCCC2N1` (configuration not stated): the Inhibition in the assay on Plasmodium falciparum [1] worked out at 93%; in the assay on Plasmodium falciparum [2], 96%; in the assay with HepG2, 3%.

On to `O=C(/C=C/c1ccc(Cl)c(Cl)c1)NCCCCCCN1CCN(C(=O)Nc2cccc(Cl)c2)CC1`, for which the values for the Inhibition with Plasmodium falciparum [1], with Plasmodium falciparum [2] and in the assay with HepG2 were 85%, 2% and 33%, respectively.

In the case of `CC[C@H](C)CNC(=O)c1cncc(-c2cccc(CNCCCc3ccccc3)c2)c1.O=C(O)C(F)(F)F`, the Inhibition in the assay with Plasmodium falciparum [1] is on record as 95%; with Plasmodium falciparum [2], 0%; with HepG2, 9%.

Take `CN1CCc2ccc(NC(=O)Nc3ccc(-c4ccccc4)cc3)cc2C1`: the Inhibition with Plasmodium falciparum [1] is 90%; in the assay with Plasmodium falciparum [2], 45%; in the assay with HepG2, 24%.

On to `COc1cccc(C=CC(=O)N(CCN)Cc2ccccc2)c1.O=C(O)C(=O)O`, for which the Inhibition is listed as 99% in the assay on Plasmodium falciparum [1], 0% in the assay on Plasmodium falciparum [2] and 0% with HepG2.

On to `Cl.OC(CN1CCN(c2cccc(Cl)c2)CC1)C(c1ccccc1)c1ccccc1` (configuration not stated), for which the Inhibition is reported as 85% in the assay with Plasmodium falciparum [1], 4% in the assay with Plasmodium falciparum [2] and 0% in the assay with HepG2.

Regarding `Nc1ncc(-c2cccc(CCN3CCOCC3)c2)cc1-c1nc2cc(Br)ccc2[nH]1.O=C(O)C(F)(F)F`, the Inhibition with Plasmodium falciparum [1] is reported as 100%; in the assay on Plasmodium falciparum [2] it was 98%; in the assay with HepG2 it was 60%.

As to `O=[N+]([O-])c1nc(Br)n(Cc2ccc(Cl)cc2)n1`, the Inhibition in the assay with Plasmodium falciparum [1] came to 96%; in the assay on Plasmodium falciparum [2], 95%; in the assay on HepG2 it was 0%.

As to `COc1ccc(CCN(C)CCc2ccc(NC(=O)c3cccc4c(=O)c5ccccc5sc34)cc2)cc1`, the Inhibition came to 95% with Plasmodium falciparum [1], 33% in the assay on Plasmodium falciparum [2] and 24% in the assay with HepG2.

Consider `O=C(Nc1ccc(-c2cncc(NCCCN3CCCC3)c2)cc1)c1ccccc1`, for which the results for the Inhibition in the assay with Plasmodium falciparum [1], with Plasmodium falciparum [2] and with HepG2 were 94%, 49% and 0%, respectively.
